MIN6 prolif-1: MIN6 beta-cell proliferation induction. MIN6 cells proliferation, ATPlite luminescence, 48 h; cells starved in 0.2% serum; 100% = growth in 10% serum. proliferation, % at 10 µM. 330,000 compounds, 0.29% hits;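 active = compounds whose signal lies at least 3.5 SD above the mean of all wells on their plate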;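 also: 0% = DMSO-treated cells in low-serum medium and 100% = 10% serum control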
p-CIP stab down: lowers stability of the mouse p/CIP coactivator protein | Q05BA5 | F442A p/CIP-EGFP cells, EGFP fluorescence, 16 h | decrease of EGFP signal, % at 10 µM | 290,000 compounds, 0.01% hits | AID 1984;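 active = EGFP signal decrease of at least 30% at 10 µM or well 3 SD below plate mean, unless failing retest; inactive = the rest, including hits failing retest or dose response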
Target sequence (Q05BA5 1-1403): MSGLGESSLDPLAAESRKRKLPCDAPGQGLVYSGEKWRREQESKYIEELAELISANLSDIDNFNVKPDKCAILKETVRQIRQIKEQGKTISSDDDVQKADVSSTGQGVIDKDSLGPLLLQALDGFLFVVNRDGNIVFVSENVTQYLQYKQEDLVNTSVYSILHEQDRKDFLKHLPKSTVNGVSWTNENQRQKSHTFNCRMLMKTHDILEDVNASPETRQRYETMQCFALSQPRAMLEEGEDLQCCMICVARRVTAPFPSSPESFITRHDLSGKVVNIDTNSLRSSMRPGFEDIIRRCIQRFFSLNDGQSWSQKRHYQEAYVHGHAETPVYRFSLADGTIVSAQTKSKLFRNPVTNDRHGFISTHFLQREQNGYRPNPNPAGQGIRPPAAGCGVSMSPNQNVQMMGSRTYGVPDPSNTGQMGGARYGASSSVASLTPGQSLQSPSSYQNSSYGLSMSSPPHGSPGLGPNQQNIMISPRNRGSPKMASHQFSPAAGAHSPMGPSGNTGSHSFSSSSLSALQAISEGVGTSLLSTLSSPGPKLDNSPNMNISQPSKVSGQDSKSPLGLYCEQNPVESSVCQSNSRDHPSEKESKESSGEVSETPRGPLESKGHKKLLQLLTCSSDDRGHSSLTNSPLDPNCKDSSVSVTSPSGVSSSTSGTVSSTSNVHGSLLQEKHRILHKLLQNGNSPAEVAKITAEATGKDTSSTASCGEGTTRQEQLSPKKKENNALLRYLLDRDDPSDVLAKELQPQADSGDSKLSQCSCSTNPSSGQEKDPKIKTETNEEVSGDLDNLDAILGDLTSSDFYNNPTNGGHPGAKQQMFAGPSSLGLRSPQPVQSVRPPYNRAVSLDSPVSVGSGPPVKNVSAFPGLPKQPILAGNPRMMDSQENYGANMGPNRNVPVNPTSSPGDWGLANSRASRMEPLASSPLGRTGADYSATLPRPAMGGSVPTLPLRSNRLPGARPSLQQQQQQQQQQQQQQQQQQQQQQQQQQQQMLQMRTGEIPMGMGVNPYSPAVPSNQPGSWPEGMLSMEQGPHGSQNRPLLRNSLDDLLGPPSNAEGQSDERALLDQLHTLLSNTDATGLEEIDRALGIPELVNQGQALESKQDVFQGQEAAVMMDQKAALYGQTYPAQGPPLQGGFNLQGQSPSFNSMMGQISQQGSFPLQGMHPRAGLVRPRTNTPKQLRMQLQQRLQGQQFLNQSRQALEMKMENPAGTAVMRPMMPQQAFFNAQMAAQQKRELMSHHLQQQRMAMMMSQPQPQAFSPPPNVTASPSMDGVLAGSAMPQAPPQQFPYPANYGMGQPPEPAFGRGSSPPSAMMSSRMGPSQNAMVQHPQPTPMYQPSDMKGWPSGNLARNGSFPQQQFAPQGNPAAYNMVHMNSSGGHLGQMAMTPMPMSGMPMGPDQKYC
H9c2 protect: protects H9c2 cardiomyocytes from peroxide injury; protection from H2O2 cell death, % at 20 µM; H2O2 injury protection, ATPLite, 2 h; 360,000 compounds, 0.63% hits;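 active = compounds giving at least 50% protection of heart cells from peroxide-induced death in the single-dose screen, raw or plate-pattern-corrected value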;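 also: 0% = DMSO wells with peroxide and 100% = DMSO wells without peroxide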
CR mimetic SO: caloric restriction mimetics inhibiting age-related superoxide in yeast | S. cerevisiae aged cells, superoxide DHE fluorescence; hits give low values | 330,000 compounds, 0.18% hits | AID 2690 | superoxide response (% of plate mean), % at 10 µM;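 active = superoxide response under a set limit, about three screen SD below normal, cut at about 65% in these data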;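 also: yeast aged for seven days with compound at 30 °C before DHE staining; 100% = average MFI of all compound-treated wells on the plate with controls excluded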
HSV replic up: HSV replication enhancement; HSV replication augmentation in cells, fold increase; maximum fold increase; 220,000 compounds, 0.005% hits; in the data active = maximum fold increase above about 1.5; inconclusive = no clear call, values can overlap the other calls; tested in PC3 cells
V-ATPase pH: regulators of yeast V-ATPase proton transport. S. cerevisiae, pHLuorin cytosolic pH fluorescence. response, % at 10 µM. 350,000 compounds, 0.37% hits. AID 504577; in the data active = response mostly above about 7.3%, no sharp cut-off; inactive = mostly below about 5.4%; also: actives read high
MIN6 prolif-2: confirmation of inducers of beta-cell replication in MIN6 cells | shares compounds with MIN6 prolif-1 | proliferation increase, % at 50 µM | 920 tested, under 10 active | MIN6 beta-cell proliferation, ATPlite luminescence, 48 h; cells kept in 0.2% serum; scaled between 0.2% and 10% serum;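 active = proliferation increase above 40% at any of the four tested concentrations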
The depositor's hits bear a star; i = inactive; ? = inconclusive; . = not tested or not shown. Sampled rows, rich in hits. Any-hit rate of the full collection: about 1.4%.

SMILES	MIN6 prolif-1	p-CIP stab down	H9c2 protect	CR mimetic SO	HSV replic up	V-ATPase pH	MIN6 prolif-2
O=c1[nH]c2ccccc2nc1-c1ccccc1	0	-9	-2	92	i	-1	.
COc1ccc(C)cc1NC(=O)CSc1nnc(-c2ccc(OC)c(OC)c2)n1N	4	4	6	111	i	2	.
COc1ccc(NC(=O)CCc2ccccc2)cc1S(=O)(=O)N1CCCCC1	6	.	0	93	.	2	.
CCOc1ccc2nc(NC(=O)CN3CCC(n4nnc5cc(F)ccc54)CC3)sc2c1	-5	-2	70*	103	i	-3	.
O=C(CCc1ccccc1)Nc1ccccc1OC(=O)c1ccccc1	.	.	-7	.	.	-2	.
C(=C\c1ccc2nncn2c1)/c1ccccc1	.	.	3	.	.	.	.
O=C(/C=C/c1ccc([N+](=O)[O-])cc1)Nc1cccnc1	-4	-6	-22	94	i	0	.
CS(=O)(=O)N1CCCC(C(=O)NCCN2CCC(Cc3ccccc3)CC2)C1 (configuration not stated)	5.4*	6	-3	108	i	0	-5
Cc1ccc(S(=O)(=O)NCC(=O)NC2CC2)cc1	11*	1	1	100	.	-4	0
COC(=O)c1ccc(OC(=O)c2ccccn2)cc1	6.5*	-4	8	85	i	1	0
O=C(CCc1nnc(C2(c3ccc(Cl)cc3)CCC2)o1)NCCCn1cccn1	4	2	-5	100	i	-4	.
O=C(/C=C/c1cccc([N+](=O)[O-])c1)Nc1cccc(NC(=O)c2ccco2)c1	0	3	34	99	.	3	.
CN(C)S(=O)(=O)c1cccc(NC(=O)COc2ccccc2C(=O)NCc2ccccc2)c1	13*	.	3	.	.	-2	-6
COc1ccc(NS(=O)(=O)c2cccc(C(=O)NNC(=O)CNC(=O)c3cccc(C)c3)c2)cc1	9.7*	-25	0	96	.	1	2
COc1ccc(S(=O)(=O)Nc2ccc(N3CCOCC3)nc2)cc1	2	-3	2	111	i	0	.
Cc1[nH]c(C)c(S(=O)(=O)NCc2ccc(Cl)cc2)c1C(=O)N1CCCC1	2	-8	-3	88	.	-2	.
CC(=O)Nc1cc(-c2cccc(C(=O)NCCN(C)C)c2)cn2c(-c3ccc(C(C)=O)cc3)cnc12	.	.	13	.	.	.	.
COc1ccc(N2CCN(C(=O)COc3ccc(S(=O)(=O)N4CCOCC4)cc3C)CC2)cc1	0.0*	-6	-6	93	.	1	5
COc1ccc(OC)c(N2CC(O)=C(c3nc4ccccc4s3)C2=N)c1	-2	2	-3	116	i	0	.
CCN(CC)Cc1c(C(=O)N/N=C/c2ccc(C)o2)nnn1-c1nonc1N	0.0*	-4	9	85	.	-4	4
Cc1ccccc1CNC(=O)c1ccccc1N	8.4*	-6	7	88	i	2	-2
c1cncc(CNc2ncnc3ccc(-c4ccoc4)cc23)c1	16*	.	0	138	.	1	1
COc1ccc(/C=N/NC(=O)c2ccc(COc3cccc4cccnc34)cc2)cc1OC	-2	-1	54*	97	i	1	.
Cn1c(=O)c2c(nc(OCc3ccccc3)n2C)n(C)c1=O	16*	-2	30	109	i	2	5
Cc1[nH]n(-c2cccc3ccccc23)c(=O)c1/C=N/NC(=O)c1cccc([N+](=O)[O-])c1	-2	-2	56*	78	i	2	.
SMILES	MIN6 prolif-1	p-CIP stab down	H9c2 protect	CR mimetic SO	HSV replic up	V-ATPase pH	MIN6 prolif-2
Cc1ccc2oc(=O)c3cc(C(=O)N4CCN(C(=O)c5ccco5)CC4)sc3c2c1	-4	-4	.	102	.	.	.
O=C1CCC(C(=O)N2CCSCC2)CN1Cc1ccc(Cl)cc1 (configuration not stated)	27*	12	9	118	.	-3	0
COC(=O)C1CCN(C(=O)c2oc3c(Cl)cc(C)cc3c2C)CC1	12*	-8	2	96	.	-1	-6
COc1ccc(Br)cc1/C=N/n1c(C)nc2ccccc2c1=O	1	-14	-2	.	.	1	.
O=C(CSc1nc(-c2ccccc2)c(-c2ccccc2)o1)NC1CCS(=O)(=O)C1 (configuration not stated)	-2	-5	-1	105	i	1	.
COc1ccccc1-c1nnc(SC(C)C(=O)Nc2ccc(C(N)=O)cc2)o1 (configuration not stated)	1	.	-4	94	.	1	.
COc1ccc(-c2oc3ccccc3c(=O)c2OC(C)=O)cc1	-6	7	46	96	i	-3	.
Cc1ccc(S(=O)(=O)Nc2cc(S(=O)(=O)N3CCOCC3)ccc2NCC2CCCO2)cc1 (configuration not stated)	15*	.	-2	94	.	-3	4
COc1ccc(C(C(=O)NCc2ccccc2)N(C(=O)c2snc(C(N)=O)c2N)c2ccccc2OC)cc1OC (configuration not stated)	22*	-10	-1	89	.	-2	-2
CCCNC(=O)c1n[nH]c(=O)c2ccccc12	5.6*	-3	32	112	i	-3	2
CC(=O)c1ccc(OCC(=O)NC2CCS(=O)(=O)C2)cc1 (configuration not stated)	5.0*	-6	3	86	i	0	0
CCOC(=O)C1=C(C)NC(=O)NC1c1ccc([N+](=O)[O-])o1 (configuration not stated)	-1	2	-1	101	i	3	.
CCN(CC)S(=O)(=O)c1cccc(-c2nnc(SCC(=O)c3cc(C)n(C)c3C)o2)c1	12*	-10	-1	104	i	-4	1
NC(=O)c1cc(S(=O)(=O)NCCc2ccc(S(N)(=O)=O)cc2)cs1	5.5*	-2	-2	96	.	3	0
CCOC(=O)c1c(NS(C)(=O)=O)sc2c1CCC(C)C2 (configuration not stated)	7.3*	-4	-5	75	i	6	-6
O=C(Nc1cccc(Cl)c1)c1ccc2c(c1)SC1=NS(=O)(=O)CCN12	.	-12	8	.	i	5	.
CNc1nc(NN)nc(Nc2ccccc2)n1	-2	-4	4	106	.	4	.
CCc1cc(=O)oc2cc(OC(C)C(=O)NCC3CCC(C(=O)O)CC3)c(Cl)cc12 (configuration not stated)	11*	-6	-4	112	.	1	-3
CCc1nc(SCC(=O)N2CCCc3ccccc32)c2oc3ccccc3c2n1	15*	-2	-16	120	i	-7	-6
